Source: PubChem BioAssay (EPA / NIEHS)
Calls of active or inactive are those of the source. Rule for the calls: active = hit-call score of the fitted dose curve at least 0.9, where 1 is the maximum; inactive = score below 0.9.

Experiments:
Conditions in all cases: mRNA level, 48 h; actives raise or lower the signal
[1] = read-out: 3-Hydroxy-3-Methylglutaryl-CoA Synthase 2 (HMGCS2), HMGCS2 (gene 3158); experiment: LTEA_HepaRG_HMGCS2: Life Technologies and Expression Analysis (LTEA) Assay for 3-Hydroxy-3-Methylglutaryl-CoA Synthase 2 (HMGCS2) using HepaRG (AID 2283504)
In short: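 Human HepaRG cells in serum-free induction medium were exposed in duplicate for 48 h to 8-point half-log series from 100 uM top in 0.5% DMSO. HMGCS2 mRNA measured by TaqMan qRT-PCR, normalised to ACTB, GAPDH, POLR2A; bidirectional fit versus DMSO.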

HGF (gene 3082) = experiment: LTEA_HepaRG_HGF: Life Technologies and Expression Analysis (LTEA) Assay for Hepatocyte Growth Facto (HGF) using HepaRG (AID 2283505)
In short: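 Differentiated HepaRG cells in serum-free induction medium exposed 48 h in duplicate, 8 half-log concentrations from 100 uM in 0.5% DMSO. HGF mRNA by qRT-PCR, normalised to ACTB, GAPDH, POLR2A; bidirectional fitting.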

[2] = read-out: Insulin Like Growth Factor 1 (IGF1), IGF1 (gene 3479); experiment: LTEA_HepaRG_IGF1: Life Technologies and Expression Analysis (LTEA) Assay for Insulin Like Growth Factor 1 (IGF1) using HepaRG (AID 2283506)
In short: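 Using human HepaRG liver cells, IGF1 transcript induction or suppression is measured 48 h after dosing across eight concentrations capped at 100 uM. Values derive from bidirectional concentration-response fitting with DMSO as baseline.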

[3] = read-out: Intercellular Adhesion Molecule 1 (ICAM1), ICAM1 (gene 3383); experiment: LTEA_HepaRG_ICAM1: Life Technologies and Expression Analysis (LTEA) Assay for Intercellular Adhesion Molecule 1 (ICAM1) using HepaRG (AID 2283507)
In short: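 Differentiated human HepaRG cells in serum-free induction medium exposed 48 h in duplicate to 8 half-log concentrations (top 100 uM, 0.5% DMSO). ICAM1 mRNA quantified by TaqMan qRT-PCR, normalized to ACTB, GAPDH and POLR2A; bidirectional fitting versus DMSO.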

[4] = read-out: Insulin-like growth factor-binding protein 1 (IGFBP1), IGFBP1 (gene 3484); experiment: LTEA_HepaRG_IGFBP1: Life Technologies and Expression Analysis (LTEA) Assay for Insulin-like growth factor-binding protein 1 (IGFBP1) using HepaRG (AID 2283508)
In short: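 HepaRG cells, plated 48 h then switched to serum-free induction medium, exposed in duplicate for 48 h to 8-point half-log series from 100 uM in 0.5% DMSO. mRNA measured by qRT-PCR, normalized to ACTB/GAPDH/POLR2A; bidirectional fit versus DMSO.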

[5] = read-out: Interleukin 6 (IL6), IL6 (gene 3569); experiment: LTEA_HepaRG_IL6: Life Technologies and Expression Analysis (LTEA) Assay for Interleukin 6 (IL6) using HepaRG (AID 2283509)
In short: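 HepaRG, ~100,000 cells/well, 48 h pre-culture; serum-free induction medium; cmpd 8-pt half-log from 100 uM, 0.5% DMSO, duplicate, 48 h. Lysis in RLT, TaqMan qRT-PCR; gain or loss vs DMSO.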

[6] = read-out: Interleukin 6 Receptor (IL6R), IL6R (gene 3570); experiment: LTEA_HepaRG_IL6R: Life Technologies and Expression Analysis (LTEA) Assay for Interleukin 6 Receptor (IL6R) using HepaRG (AID 2283510)
In short: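 Concentration-response in human liver HepaRG cells: eight concentrations from 100 uM downward by half-logs, 48 h exposure, 0.5% DMSO vehicle. IL6R mRNA change measured by qRT-PCR and fitted in both directions relative to vehicle.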

[7] = read-out: Potassium channel subfamily K member 1 (KCNK1), KCNK1 (gene 3775); experiment: LTEA_HepaRG_KCNK1: Life Technologies and Expression Analysis (LTEA) Assay for Potassium channel subfamily K member 1 (KCNK1) using HepaRG (AID 2283511)
In short: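 Gain or loss of KCNK1 mRNA is the read-out, quantified by qRT-PCR against three housekeeping genes after 48 h chemical treatment of human HepaRG liver cells. Concentrations ran from 100 uM downward in half-log steps, vehicle 0.5% DMSO.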

[8] = read-out: Keratin 19 (KRT19), KRT19 (gene 3880); experiment: LTEA_HepaRG_KRT19: Life Technologies and Expression Analysis (LTEA) Assay for Keratin 19 (KRT19) using HepaRG (AID 2283512)
In short: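 Differentiated HepaRG cells in serum-free induction medium, exposed 48 h in duplicate to 8 half-log concentrations up to 100 uM in 0.5% DMSO. KRT19 mRNA by qRT-PCR, normalized to ACTB, GAPDH, POLR2A; bidirectional fit vs DMSO.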

[9] = read-out: JUN Transcription Factor, JUN (gene 3725); experiment: LTEA_HepaRG_JUN: Life Technologies and Expression Analysis (LTEA) Assay for JUN Transcription Factor using HepaRG (AID 2283513)
In short: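 Human HepaRG liver cells receive test chemicals in 0.5% DMSO for 48 h across an eight-point range topping at 100 uM. Expression changes in JUN are scored in both directions against the DMSO vehicle.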

[10] = read-out: Lipase C (LIPC), LIPC (gene 3990); experiment: LTEA_HepaRG_LIPC: Life Technologies and Expression Analysis (LTEA) Assay for Lipase C (LIPC) using HepaRG (AID 2283514)
In short: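 Read-out is LIPC transcript level by TaqMan qRT-PCR, normalized to three housekeeping genes, after 48 h chemical treatment of human HepaRG liver cells. Curves span eight concentrations topping at 100 uM; activity in either direction scored relative to 0.5% DMSO.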

[11] = read-out: Lipoprotein lipase (LPL), LPL (gene 4023); experiment: LTEA_HepaRG_LPL: Life Technologies and Expression Analysis (LTEA) Assay for Lipoprotein lipase (LPL) using HepaRG (AID 2283515)
In short: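 Read-out is LPL transcript level by qRT-PCR, normalized to three housekeeping genes and fitted bidirectionally against the DMSO control. Human HepaRG cells received chemicals for 48 h at up to 100 uM.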

[12] = read-out: MicroRNA 122 (MIR122), gene 406906; experiment: LTEA_HepaRG_MIR122: Life Technologies and Expression Analysis (LTEA) Assay for MicroRNA 122 (MIR122) using HepaRG (AID 2283516); note: the transcript read is the microRNA miR-122
In short: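 HepaRG, 48 h exposure, 8-pt half-log from 100 uM, 0.5% DMSO; TaqMan qRT-PCR; bidirectional fit vs DMSO.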

[13] = read-out: matrix metalloproteinase-10 (MMP10), MMP10 (gene 4319); experiment: LTEA_HepaRG_MMP10: Life Technologies and Expression Analysis (LTEA) Assay for matrix metalloproteinase-10 (MMP10) using HepaRG (AID 2283517)
In short: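 Gain or loss of MMP10 mRNA is fitted relative to the 0.5% DMSO vehicle. The human hepatic line HepaRG receives a 48-hour serum-free exposure, in duplicate, with a maximum concentration of 100 uM.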

MYC, MYC (gene 4609) = experiment: LTEA_HepaRG_MYC: Life Technologies and Expression Analysis (LTEA) Assay for MYC using HepaRG (AID 2283518)
In short: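 Differentiated HepaRG cells exposed 48 h in serum-free induction medium to 8 concentrations (top 100 uM, half-log steps; 0.5% DMSO), duplicate. MYC mRNA measured by Fluidigm qRT-PCR, normalized to ACTB, GAPDH, POLR2A; bidirectional fit versus DMSO.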

[14] = read-out: matrix metalloproteinase-3 (MMP3), MMP3 (gene 4314); experiment: LTEA_HepaRG_MMP3: Life Technologies and Expression Analysis (LTEA) Assay for matrix metalloproteinase-3 (MMP3) using HepaRG (AID 2283519)
In short: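 HepaRG, human; 48 h dosing, 8 conc. (max 100 uM, half-log), duplicate, 0.5% DMSO. Readout: MMP3 transcript by Fluidigm TaqMan qRT-PCR, ACTB/GAPDH/POLR2A-normalised. Gain or loss fitted vs DMSO.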

[15] = read-out: Paternally Expressed 10 (PEG10), PEG10 (gene 23089); experiment: LTEA_HepaRG_PEG10: Life Technologies and Expression Analysis (LTEA) Assay for Paternally Expressed 10 (PEG10) using HepaRG (AID 2283520)
In short: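 Chemicals tested on HepaRG cells for 48 h, highest concentration 100 uM. PEG10 expression assessed by qRT-PCR relative to DMSO control.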

[16] = read-out: Nuclear factor NF-kappa-B p105 subunit (Homo sapiens) (UniProt P19838); experiment: LTEA_HepaRG_NFKB1: Life Technologies and Expression Analysis (LTEA) Assay for Nuclear Factor Kappa B Subunit 1 (NFKB1) using HepaRG (AID 2283521)
In short: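 Differentiated human HepaRG cells in serum-free induction medium with 0.5% DMSO were exposed for 48 h to eight half-log concentrations, top 100 uM, in duplicate. NFKB1 mRNA measured by Fluidigm TaqMan qRT-PCR, normalised to ACTB, GAPDH and POLR2A; bidirectional fit versus DMSO.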

[17] = read-out: Protein phosphatase 2A (PPP2R4), PTPA (gene 5524); experiment: LTEA_HepaRG_PPP2R4: Life Technologies and Expression Analysis (LTEA) Assay for Protein phosphatase 2A (PPP2R4) using HepaRG (AID 2283522)
In short: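 Gene-expression endpoint in HepaRG hepatic cells: 48 h treatment across eight half-log concentrations up to 100 uM in 0.5% DMSO. PPP2R4 mRNA by qRT-PCR, normalized to three endogenous control genes.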

[18] = read-out: Phosphatase and tensin (PTEN), PTEN (gene 5728); experiment: LTEA_HepaRG_PTEN: Life Technologies and Expression Analysis (LTEA) Assay for Phosphatase and tensin (PTEN) using HepaRG (AID 2283523)
In short: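 Read-out is PTEN transcript level by multiplexed TaqMan qRT-PCR after 48 h chemical treatment of human HepaRG cultures in serum-free induction medium. Concentrations spanned 100 uM downward in half-log steps, 0.5% DMSO throughout; activity fitted in both directions against vehicle.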

Measured: AC50

Chain of Nuclear factor NF-kappa-B p105 subunit (Homo sapiens) (P19838 whole entry, looked up): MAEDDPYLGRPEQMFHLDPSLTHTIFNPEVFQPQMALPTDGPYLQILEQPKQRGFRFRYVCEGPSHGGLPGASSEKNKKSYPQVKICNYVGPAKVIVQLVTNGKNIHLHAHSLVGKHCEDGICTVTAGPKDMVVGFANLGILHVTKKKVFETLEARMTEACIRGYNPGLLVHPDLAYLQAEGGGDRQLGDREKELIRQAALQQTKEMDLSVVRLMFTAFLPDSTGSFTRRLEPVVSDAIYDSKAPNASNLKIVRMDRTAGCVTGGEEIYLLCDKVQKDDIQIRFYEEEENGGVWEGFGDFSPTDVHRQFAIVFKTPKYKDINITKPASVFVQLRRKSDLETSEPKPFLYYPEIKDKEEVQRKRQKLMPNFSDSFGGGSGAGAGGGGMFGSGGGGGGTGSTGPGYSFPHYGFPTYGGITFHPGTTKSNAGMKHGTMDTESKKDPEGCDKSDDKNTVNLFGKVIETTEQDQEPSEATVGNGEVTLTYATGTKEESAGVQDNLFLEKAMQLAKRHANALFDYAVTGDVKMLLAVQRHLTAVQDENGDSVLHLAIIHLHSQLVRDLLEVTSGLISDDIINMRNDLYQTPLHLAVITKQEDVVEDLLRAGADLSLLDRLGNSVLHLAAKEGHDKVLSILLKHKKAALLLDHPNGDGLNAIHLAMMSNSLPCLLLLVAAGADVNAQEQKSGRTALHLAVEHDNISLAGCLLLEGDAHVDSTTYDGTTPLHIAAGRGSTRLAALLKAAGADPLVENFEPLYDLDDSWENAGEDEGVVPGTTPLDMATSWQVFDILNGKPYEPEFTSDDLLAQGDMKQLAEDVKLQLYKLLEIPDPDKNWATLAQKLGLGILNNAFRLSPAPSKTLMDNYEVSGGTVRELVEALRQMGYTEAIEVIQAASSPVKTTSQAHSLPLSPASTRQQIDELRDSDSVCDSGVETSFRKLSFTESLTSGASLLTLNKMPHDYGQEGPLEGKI

O=C(O)[C@H](O)[C@@H](O)C(=O)O
inactive: [1] | HGF (gene 3082) | [2] | [3] | [4] | [5] | [6] | [7] | [8] | [9] | [10] | [11] | [12] | [13] | MYC, MYC (gene 4609) | [14] | [15] | [16] | [17] | [18]

OC(Cn1cncn1)(Cn1cncn1)c1ccc(F)cc1F
inactive: [1] | HGF (gene 3082) | [2] | [3] | [4] | [5] | [6] | [7] | [8] | [9] | [10] | [11] | [12] | [13] | MYC, MYC (gene 4609) | [14] | [15] | [16] | [17] | [18]

OC[C@H]1O[C@@](CO)(O[C@H]2O[C@H](CO)[C@@H](O)[C@H](O)[C@H]2O)[C@@H](O)[C@@H]1O
inactive: [1] | HGF (gene 3082) | [2] | [3] | [4] | [5] | [6] | [7] | [8] | [9] | [10] | [11] | [12] | [13] | MYC, MYC (gene 4609) | [14] | [15] | [16] | [17] | [18]

CCn1nc(C)c2c1C(=O)NCC(c1ccc(O)cc1)=N2
active: [8] 1840 nM
inactive: [1] | HGF (gene 3082) | [2] | [3] | [4] | [5] | [6] | [7] | [9] | [10] | [11] | [12] | [13] | MYC, MYC (gene 4609) | [14] | [15] | [16] | [17] | [18]

CC[C@H](C)C(=O)O[C@H]1C[C@H](O)C=C2C=C[C@H](C)[C@H](CC[C@@H](O)C[C@@H](O)CC(=O)O)[C@H]21
inactive: [1] | HGF (gene 3082) | [2] | [3] | [4] | [5] | [6] | [7] | [8] | [9] | [10] | [11] | [12] | [13] | MYC, MYC (gene 4609) | [14] | [15] | [16] | [17] | [18]

CCCCCCCCCCCCCCO
inactive: [1] | HGF (gene 3082) | [2] | [3] | [4] | [5] | [6] | [7] | [8] | [9] | [10] | [11] | [12] | [13] | MYC, MYC (gene 4609) | [14] | [15] | [16] | [17] | [18]
